# Assay outcomes: PubChem, National Center for Advancing Translational Sciences (NCATS)
# PLK1 PBD inh – qHTS for Inhibitors of PLK1-PDB (polo-like kinase 1 - polo-box domain): Primary Screen; Serine/threonine-protein kinase PLK1 (Homo sapiens), P53350; Potency, µM, for the others: max response, negative = inhibition, actives largely listed as inhibitors; Plk1 PBD binding of FITC phosphopeptide, fluorescence polarization; hit rate 2.8% among 360,000; AID 720504, 2013; further: series mostly up to about 57 µM; on the % scale 0 is the no-effect control and ±100 the full control effect; nearly all actives have a fitted effect of over 65% in size
# Sfp inh – qHTS Assay for Inhibitors of Bacillus subtilis Sfp phosphopantetheinyl transferase (PPTase). Biochemical Sfp PPTase activity, qHTS. Potency, µM, for the others: largest response in the series, negative = inhibition, usual class: inhibitors. hit rate 3.5% among 310,000. AID 1490, 2009;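 further: the enzyme is Sfp with the accession as filed and its product quenches rhodamine fluorescence; 0% = enzyme reaction without inhibitor and -100% = no enzyme wells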
#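 Sfp 15 nM + cpd, 15 min RT; start w/ rhodamine-CoA 5 uM, BHQ-2-YbbR 12.5 uM (final); 50 mM Hepes pH 7.6, 10 mM MgCl2, 0.01% NP-40, 0.01% BSA; read 525/598 nm at 0 and 30 min.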
# HP1b binding inh – HTS for Inhibitors of HP1-beta Chromodomain Interactions with Methylated Histone Tails. AlphaScreen HP1-beta / biotin-H3K9me3 peptide binding. Potency, µM (top dose mostly 114 µM), for inactives: top-dose activity change, negative = inhibition, most hits filed as inhibitors. hit rate 0.56% among 390,000. AID 540317, 2011; further: nearly all actives have a fitted effect of over 70% in size
#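 Compound inhibition of the preformed complex between 50 nM HP1-beta and 50 nM biotinylated H3K9me3 peptide was read by AlphaScreen. Buffer was PBS pH 7.4 with 0.01% Tween-20. Incubations ran 30 min at room temperature, with 10 ug/mL donor/acceptor beads.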
# BAZ2B block – qHTS Assay for Inhibitors of BAZ2B; AID 504333, 2011; Potency, µM (series often up to 114 µM), inactives show at the top dose activity change, negative = inhibition, hits mostly inhibitors; hit rate 4.4% among 360,000; AlphaScreen BAZ2B-H3K14Ac peptide displacement; further: on the % scale 0 is the no-effect control and ±100 the full control effect; nearly all actives have a fitted effect of over 60% in size
#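 AlphaScreen displacement: compounds (up to 110uM) incubated 30 min at room temperature with a preformed 50 nM BAZ2B/50 nM biotinylated H3K14Ac peptide complex in PBS pH 7.4 with Tween-20. Donor and acceptor beads at 10 ug/mL final added, 20 min light-protected before reading.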
# JMJD2A Tudor – qHTS Assay for Inhibitors of JMJD2A-Tudor Domain; Lysine-specific demethylase 4A (Homo sapiens), O75164; AlphaScreen JMJD2A-Tudor / H3K4me3 peptide binding; Potency, µM (highest dose often 114 µM), without a hit: at the top dose activity change, negative = inhibition, usual class: inhibitors; hit rate 4.4% among 390,000; AID 504339, 2011; further: on the % scale 0 is the no-effect control and ±100 the full control effect; nearly all actives have a fitted effect of over 50% in size
# Target sequence (O75164 whole entry, looked up, the tested form may be a part): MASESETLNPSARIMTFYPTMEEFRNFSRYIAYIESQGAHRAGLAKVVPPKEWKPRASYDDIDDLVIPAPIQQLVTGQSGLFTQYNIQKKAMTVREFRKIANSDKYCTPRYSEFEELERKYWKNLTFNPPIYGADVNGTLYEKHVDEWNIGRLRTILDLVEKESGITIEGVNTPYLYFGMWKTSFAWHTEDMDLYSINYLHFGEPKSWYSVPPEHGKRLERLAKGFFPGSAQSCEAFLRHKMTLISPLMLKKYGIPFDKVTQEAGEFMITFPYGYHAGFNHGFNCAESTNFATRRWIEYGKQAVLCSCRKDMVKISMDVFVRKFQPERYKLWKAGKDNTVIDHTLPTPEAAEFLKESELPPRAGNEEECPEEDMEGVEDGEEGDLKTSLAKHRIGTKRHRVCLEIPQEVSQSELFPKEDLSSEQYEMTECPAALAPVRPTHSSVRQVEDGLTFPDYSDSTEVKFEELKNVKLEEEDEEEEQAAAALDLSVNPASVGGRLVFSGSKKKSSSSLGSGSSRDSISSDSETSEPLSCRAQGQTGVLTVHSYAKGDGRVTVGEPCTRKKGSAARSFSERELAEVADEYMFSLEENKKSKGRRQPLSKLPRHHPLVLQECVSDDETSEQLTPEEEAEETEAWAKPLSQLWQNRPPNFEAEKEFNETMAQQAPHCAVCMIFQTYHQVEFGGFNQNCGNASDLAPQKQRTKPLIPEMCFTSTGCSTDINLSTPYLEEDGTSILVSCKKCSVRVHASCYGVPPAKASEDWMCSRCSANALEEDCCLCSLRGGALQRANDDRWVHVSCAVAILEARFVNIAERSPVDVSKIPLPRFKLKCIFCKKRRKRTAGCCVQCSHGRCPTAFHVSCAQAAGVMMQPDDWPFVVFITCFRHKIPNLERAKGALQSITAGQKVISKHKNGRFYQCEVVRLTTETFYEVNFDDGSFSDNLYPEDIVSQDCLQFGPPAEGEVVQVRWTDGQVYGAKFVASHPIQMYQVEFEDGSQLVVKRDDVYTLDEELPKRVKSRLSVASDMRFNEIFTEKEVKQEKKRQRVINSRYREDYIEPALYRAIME
# G9a block – qHTS Assay for Inhibitors of Histone Lysine Methyltransferase G9a; Potency, µM (highest dose often 102 µM), inactives show at the highest dose activity, negative = inhibition, usual class: inhibitors; hit rate 8.8% among 350,000; G9a H3K9 monomethylation, AlphaScreen, 2 h; AID 504332, 2011; Histone-lysine N-methyltransferase EHMT2 (Homo sapiens), Q96KQ7; further: on the % scale 0 is the no-effect control and ±100 the full control effect; nearly all actives have a fitted effect of over 75% in size
#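 Step 1: enzyme (final 20 nM) with compound, 15 min RT. Step 2: substrate peptide 500 nM and SAM 20 uM, 2 h RT. Step 3: anti-H3K9me1 antibody and AlphaScreen beads, 10 min, then plate read.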
# An asterisk follows results filed as active; ? = inconclusive; . = no result given; [ ] = dose if it differs, or a comment. Hits are enriched below; roughly 12% of the tested compounds scored in any of these assays. The call rests on the fitted dose curve; in most records, active means well fitted curve in the direction sought with a large enough effect; inconclusive means small, poorly fitted or top-dose-only effect, or another doubt; inactive means no such curve, though single readings can be large; an effect the other way counts as inactive or inconclusive. Potency means the concentration at half of the fitted maximal effect.
SMILES,PLK1 PBD inh,Sfp inh,HP1b binding inh,BAZ2B block,JMJD2A Tudor,G9a block
COC(=O)c1c(C(=O)OC)c(-c2ccc(Cl)cc2)n2c1CS(=O)(=O)C2,4.2µM*,16%,0%,-11%,?,0%
COc1ncc2nc(-c3cc(F)cc(F)c3)c(=O)n(C)c2n1,.,25%,.,.,.,-2%[0.501 µM]
COCCNC(=O)c1cccc(OC2CCN(Cc3ccccc3C)CC2)c1,-5%,13%,18%,-6%,-15%,42%
CCc1cccc(C)c1NS(=O)(=O)c1c(C(=O)N2CCC(C)CC2)c(C)n(C)c1C,.,.,18%,?,-21%,6%[59 µM]
Cc1ccc(CSC2=NS(=O)(=O)c3ccccc32)cc1,.,.,26%[57 µM],.,-26%[57.1 µM],.
Cc1cc(C)c(NC(=S)NCC2CCN(C(C)c3ccccc3)C2)c(C)c1 (configuration not stated),2.7µM*,3.5µM*,-23%,-11%,?,10µM*
CCOC(=O)c1sc(N2C(=O)C(O)=C(C(=O)c3ccco3)C2c2ccco2)nc1C (configuration not stated),?,-19%,?,?,16µM*,8.9µM*
Cc1nn2c(-c3cccc(NC(=O)CSc4nc5ccccc5o4)c3)nnc2c2ccccc12,24µM*,56µM*,3%,9%,-28%,16µM*
Cc1cc(C)cc(Oc2coc3cc(OCC(=O)NC4CCCCC4)ccc3c2=O)c1,.,.,49%,-2%,-22%,17%[59 µM]
COc1cccc(NC(=O)CSc2nnc3scc(-c4ccc(Cl)cc4)n23)c1,.,.,18%,-3%,-5%,?
Cc1ccc(CN2C(=O)C(O)(CC(=O)c3ccc(C)cc3)c3ccccc32)cc1 (configuration not stated),.,.,?,13µM*,50µM*,11µM*
O=C(N/N=C(\c1ccccc1)c1ccccn1)c1cccc([N+](=O)[O-])c1,2%,11%,20%,25µM*,?,-1%
CCCOc1ccc(C2C(C(=O)c3ccc(C)o3)=C(O)C(=O)N2Cc2ccco2)cc1OCC (configuration not stated),-19%,-10%,13%,?,?,.
COc1ccc([C@@H]2CC(=O)c3c(O)cc(O[C@H]4O[C@@H](CO[C@H]5O[C@@H](C)[C@@H](O)[C@@H](O)[C@@H]5O)[C@@H](O)[C@@H](O)[C@@H]4O)cc3O2)cc1O,.,21%,.,.,.,48%[21.5 µM]
CCOc1ccc(/C=N/NC(=O)C(C)N(c2ccc(OC)cc2)S(C)(=O)=O)cc1 (configuration not stated),-6%,0%,13%,0%,-16%,12%[59 µM]
O=C1/C(=C/c2ccco2)SC(=S)N1C1CCS(=O)(=O)C1 (configuration not stated),-14%,17%,-15%,50µM*,?,45µM*
CNC1=C(Br)C(=O)c2ccncc2C1=O,.,-26%,.,.,.,.
Cn1c(OCc2ccco2)nc2c1c(=O)n(Cc1ccc(Cl)c(Cl)c1)c(=O)n2C,12µM*,0%,20%,-33%,-13%,?
Cn1c(=O)[nH]c(=O)c2c1nc1n(CCO)c(-c3ccccc3)cn21,.,.,39%,-3%,-20%,10%[59 µM]
Oc1cccc(C=NCc2ccccc2)c1O,-18%,?,-14%,?,-25%,?
Cc1nc2ccccc2c(=O)n1NC(=O)COc1ccccc1,-4%,2%,4%,-22%,-17%,-43%[12.7 µM]
Cc1c(Cl)ccc2c1NC(=O)C21NC(CCC(N)=O)[C@H]2C(=O)N(c3ccc(Cl)cc3)C(=O)[C@H]21 (some centres not stated),-14%,-15%,60%,1%,-22%,40µM*
COC(=O)c1ccc(NC(=O)CC2C(=O)N(c3ccccc3)C(=O)N2C2CCCC2)cc1 (configuration not stated),.,.,10%,3%,-10%,-40%[59 µM]
CSc1ccccc1NC(=O)Nc1cccc2ccccc12,-9%,10%,26%,18%,3%,79µM*
CCN(CC(=O)Nc1ccc(NC(C)=O)cc1)C(=O)/C=C/c1cn(Cc2ccccc2)nc1-c1cccnc1,9%,.,25%,2%,-17%,14µM*
SMILES,PLK1 PBD inh,Sfp inh,HP1b binding inh,BAZ2B block,JMJD2A Tudor,G9a block
CCCC[C@@H]1C[C@H]1C(NC(=O)c1cccs1)c1ccccc1C(F)(F)F (some centres not stated),.,20%,.,.,.,.
OC(CNCc1ccc(Cl)cc1)COc1ccccc1 (configuration not stated),-6%,-25%,?,56µM*,20µM*,-46%
N#Cc1ccc(OC(=O)c2cc(-c3ccc(Cl)cc3)on2)cc1,.,.,56%,-20%,-12%,-31%[59 µM]
CCOc1cc(-c2nnc(SCC(=O)NCc3ccc(C)cc3)nc2-c2ccc(OC)c(OCC)c2)ccc1OC,.,.,15%,56µM*,-28%,10µM*
NS(=O)(=O)c1ccc(N2C(=O)C(=O)/C(=C(/O)c3ccccc3)C2c2ccc(Cl)cc2)cc1 (configuration not stated),-3%,10%,15%,7%,-9%,50µM*
COc1ccc(C(=O)N2CCC2(C)C(=O)NC(C)C)cc1OC (configuration not stated),-4%,.,.,.,.,.
O=C(c1cccc(F)c1)N1CCC2(CCCN(Cc3cc(C(F)(F)F)cc(C(F)(F)F)c3)C2)CC1,.,20%,.,.,.,3%[12.7 µM]
COc1ccccc1NS(=O)(=O)c1cc(NC(=O)c2cc[n+]([O-])cc2)ccc1N1CCCC1,3µM*,11µM*,?,.,63µM*,?
Nc1cnccc1C(=O)O,?,25µM*,23%,?,?,?
COc1ccc(N2CCN(C(=O)COC(=O)CCOc3cc(C)ccc3C)CC2)cc1,-4%,.,-36%,-26%,-10%,10µM*
CCc1nc2ccccc2c(=O)n1NC(=O)c1c(O)c2ccccc2[nH]c1=O,-10%,-7%,-1%,?,79µM*,82%[59 µM]
Cc1ccccc1N/N=C/c1sc(=O)n(Cc2cccc(C(=O)O)c2)c1Cl,27µM*,?,-22%,45µM*,10µM*,-136%[59 µM]
